We go through three compounds from PubChem BioAssay (NCATS).

Records with an inconclusive call do not appear. The source made the active and inactive calls. Unless noted, the call rests on the fitted dose curve; in most records, active means well fitted curve in the direction sought with a large enough effect; inconclusive means small, poorly fitted or top-dose-only effect, or another doubt; inactive means no such curve, though single readings can be large; an effect the other way counts as inactive or inconclusive.

The target of test [1] is T1, Hexokinase-4 (Homo sapiens) + Glucokinase regulatory protein (Homo sapiens) (UniProt P35557+Q14397). Put plainly: qHTS assay for inhibitors of recombinant human GCK-GKRP interaction: Diaphorase-coupled assay (AID 743205). An outline of the steps: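 GST-GCK (10 nM) with FLAG-GKRP (10 nM), 5 mM glucose and 0.4 mM ATP in pH 7.6 Hepes; compounds preincubated 20 min with substrate. G6PDH/diaphorase coupling converts resazurin to resorufin, read kinetically (ex 525/em 590 nm) for 30 min.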
T1 sequence (P35557 whole entry, looked up): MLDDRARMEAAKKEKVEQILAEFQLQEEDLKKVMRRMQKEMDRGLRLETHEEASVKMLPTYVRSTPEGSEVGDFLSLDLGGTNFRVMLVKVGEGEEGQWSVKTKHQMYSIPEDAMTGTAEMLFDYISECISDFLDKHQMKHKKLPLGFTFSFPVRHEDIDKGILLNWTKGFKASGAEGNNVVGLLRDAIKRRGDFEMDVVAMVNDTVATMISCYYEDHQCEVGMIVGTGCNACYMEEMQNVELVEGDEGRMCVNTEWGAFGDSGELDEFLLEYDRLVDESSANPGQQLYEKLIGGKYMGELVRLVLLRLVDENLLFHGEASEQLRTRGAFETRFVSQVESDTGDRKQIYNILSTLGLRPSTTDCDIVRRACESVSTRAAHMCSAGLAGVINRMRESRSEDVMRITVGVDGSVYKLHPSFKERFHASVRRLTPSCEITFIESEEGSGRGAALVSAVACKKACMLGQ
T1 sequence (Q14397 whole entry, looked up): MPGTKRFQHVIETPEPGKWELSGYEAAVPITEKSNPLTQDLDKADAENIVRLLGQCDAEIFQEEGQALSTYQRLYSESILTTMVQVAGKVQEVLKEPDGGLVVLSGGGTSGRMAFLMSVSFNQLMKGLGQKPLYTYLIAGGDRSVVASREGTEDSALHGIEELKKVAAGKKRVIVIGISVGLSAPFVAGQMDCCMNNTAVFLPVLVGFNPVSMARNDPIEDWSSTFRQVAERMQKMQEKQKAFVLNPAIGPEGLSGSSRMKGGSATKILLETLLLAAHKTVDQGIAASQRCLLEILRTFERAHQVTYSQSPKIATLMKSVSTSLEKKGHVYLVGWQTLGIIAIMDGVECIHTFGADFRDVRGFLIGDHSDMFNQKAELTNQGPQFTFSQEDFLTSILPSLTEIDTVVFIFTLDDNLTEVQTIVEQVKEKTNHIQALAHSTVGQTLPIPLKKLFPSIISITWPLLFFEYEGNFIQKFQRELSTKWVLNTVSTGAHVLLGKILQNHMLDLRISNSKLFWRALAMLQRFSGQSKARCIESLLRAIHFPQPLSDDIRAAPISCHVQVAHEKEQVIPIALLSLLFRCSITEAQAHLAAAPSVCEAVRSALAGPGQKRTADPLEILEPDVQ

Test [2] deals with T1, Hexokinase-4 (Homo sapiens) + Glucokinase regulatory protein (Homo sapiens). Put plainly: qHTS assay for inhibitors of recombinant human GCK-GKRP interaction: ADP-Glo assay (AID 743206).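 Further: plate controls were DMSO plus enzyme for no effect and no enzyme for full effect.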 An outline of the steps: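 GST-GCK and FLAG-GKRP (15 nM each in the dispensed mix, with 2 uM S6P) react with 0.4 mM ATP and 5 mM glucose (final) in Hepes pH 7.6 for 60 min at room temperature. ADP is measured by ADP-Glo luminescence.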
Background: In qHTS, concentration-response curves come from the screen itself.

The target is the same in test [3]. Put plainly: qHTS assay for inhibitors of recombinant human GCK-GKRP interaction: HTRF assay (AID 743207).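 Further: 0% = DMSO with GCK present and -100% = DMSO wells lacking GCK.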 An outline of the steps: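 GST-GCK and FLAG-GKRP (5 nM each) were combined with 2 uM S6P in pH 7.1 Hepes/MgCl2/KCl/DTT buffer, then compound and anti-FLAG XL665/anti-GST K antibodies were added. After 60 min at room temperature, HTRF 665/615 nm emission was read.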

Test [4] can be described thus: qHTS Assay for Identifying Gametocytocidal Compounds (AID 743244).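 Further: on the % scale 0 is the no-effect control and ±100 the full control effect; actives lower the fluorescent signal which means gametocytes are killed.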 The settings on record: P. falciparum 3D7 stage III-V gametocytes, alamarBlue, 72 h; max response: stronger effect = lower value. An outline of the steps: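 A resazurin-based viability read-out was applied to mature P. falciparum gametocytes: 72 h compound treatment, then 24 h dye incubation, with falling fluorescence signalling gametocytocidal effect.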

Test [5] can be described thus: qHTS profiling of the MIPE4 collection as inhibitors of Plasmodium falciparum (3D7) proliferation (AID 743344; call rule not given here). The following applies: P. falciparum 3D7 in erythrocytes, SYBR Green DNA fluorescence, 72 h; at 28.5 µM (top of the series) unless noted. An outline of the steps:
(§1)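 Erythrocytes infected with P. falciparum (0.3% parasitemia, 2.5% hematocrit) incubated with compounds 72 h at 37 C, 5% CO2. Lysis with saponin/Triton buffer containing SYBR Green I, overnight at room temperature in the dark; DNA fluorescence (485/535 nm) normalised to 0.29 uM artemisinin and DMSO.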

Test [6] is described as follows: qHTS profiling of the MIPE4 collection as inhibitors of Plasmodium falciparum (DD2) proliferation (AID 743345; call rule not given here). The following applies: P. falciparum Dd2 in erythrocytes, SYBR Green DNA, 72 h; at 28.5 µM (top of the series) unless noted. An outline of the steps: as §1
Test [7] can be described thus: qHTS profiling of the MIPE4 collection as inhibitors of Plasmodium falciparum (DD2) proliferation (Rep 2) (AID 743346; call rule not given here). The following applies: P. falciparum Dd2 in erythrocytes, SYBR Green DNA, 72 h; at 28.5 µM (top of the series) unless noted. An outline of the steps: as §1
Test [8] is described as follows: qHTS profiling of the MIPE4 collection as inhibitors of Plasmodium falciparum (HB3) proliferation (AID 743347; call rule not given here;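 further: plate controls were DMSO vehicle wells for no effect and artemisinin wells for full effect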). The settings on record: P. falciparum HB3 in erythrocytes, SYBR Green DNA, 72 h; at 28.5 µM (top of the series) unless noted. An outline of the steps: as §1
Test [9] is described as follows: High-throughput drug toxicity screening in the BPDCN cell line Gen2.2 (AID 1224824; call rule not given here;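 further: cells exposed to compounds for 48 h before reading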). The settings on record: Gen2.2 BPDCN cells; at 45.8 µM (top of the series) unless noted. An outline of the steps:
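Gen2.2 cells (500/well) in phenol red-free RPMI with 10% FBS were exposed to compounds for 48 h at 37 °C, 5% CO2. Viability was read by CellTiter-Glo luminescence and normalized to DMSO (100%) and 9.2 uM bortezomib (0%).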

A short description of test [10]: High-throughput drug toxicity screening in the BPDCN cell line Cal-1 (AID 1224825; call rule not given here). The following applies: Cal-1 BPDCN cell viability, qHTS; at 45.8 µM (top of the series) unless noted. The method, boiled down: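 500 Cal-1 cells/well, RPMI + glutamine + 10% FBS (phenol red-free); cpd added by pin tool; 48 h, 37C, 5% CO2; CTG 15 min RT, lumi read. Normalised: DMSO 100%, bortezomib 9.2 uM 0%.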

Test [11] is described as follows: qHTS assay for measurement of the activity of small molecule inhibitors on Zika virus induced Caspase-3 activity in human iPSC derived neural progenitor cells (hNPCs) (AID 1224857). Further: % of control where 0% means no effect; nearly all actives have a fitted effect of over 65% in size. An outline of the steps:
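Quantitative HTS format: human iPSC neural progenitors, 1 h compound pretreatment, ZIKV 2 FFU/cell for 6 h at 37 C. Percent inhibition derived from luminescent caspase-3/7 signal between uninfected and infected controls.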

A short description of test [12]: qHTS assay for measurement of the activity of small molecule inhibitors on Zika virus induced Caspase-3 activity in human astrocytoma cells (AID 1224859).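 Further: plate controls were ZIKV-infected untreated cells for no effect and uninfected cells for full effect.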 An outline of the steps: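 Readout is luminescence from Caspase-Glo 3/7 added after a 6 h ZIKV infection (2 FFU/cell) of compound-pretreated (1 h) SNB-19 cells; data expressed as % inhibition versus uninfected and infected wells.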

The nature of test [13]: qHTS Screen of the MIPE 4.0 Collection Against Ewings Sarcoma (TC71) (AID 1259253). Further: nearly all actives have a fitted effect of over 40% in size. Further: potency means the concentration at half of the fitted maximal effect. The method, boiled down: (§2)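 CellTiter-Glo luminescence after 48 h compound exposure (titration) gave viability; percent activity used DMSO-treated cells as no inhibition and medium-only wells as full inhibition. Cells grown in RPMI/5% FBS, dosed 4 h post-seeding.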
Test [14] is described as follows: qHTS Screen of the MIPE 4.0 Collection Against Ewings Sarcoma (EW8) (AID 1259255). Further: nearly all actives have a fitted effect of over 35% in size. Further: potency means the concentration at half of the fitted maximal effect.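 On viability: 100% = DMSO-treated cells and 0% = medium-only wells without cells.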 An outline of the steps: as §2
Test [15] is described as follows: qHTS Screen of the MIPE 4.0 Collection Against Ewings Sarcoma (RDES) (AID 1259252). Further: potency means the concentration at half of the fitted maximal effect; nearly all actives have a fitted effect of over 35% in size. An outline of the steps: as §2
Test [16] can be described thus: qHTS profiling for inhibitors of Plasmodium falciparum (3D7) proliferation (AID 743322; call rule not given here;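 further: infected erythrocytes exposed to compound for 72 h before lysis; 100% = DMSO vehicle wells and 0% = 0.29 µM artemisinin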). The settings on record: P. falciparum 3D7 proliferation; at 28.7 µM (top of the series) unless noted. The method, boiled down: as §1
The nature of test [17]: qHTS profiling for inhibitors of Plasmodium falciparum (DD2) proliferation (AID 743323; call rule not given here). The settings on record: lower = more inhibition; at 28.7 µM (top of the series) unless noted. The method, boiled down: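 Parasite proliferation measured via DNA-dye fluorescence, as uninfected erythrocytes lack DNA. Cultures at 0.3% parasitemia and 2.5% hematocrit incubated 72 h with compound; signal scaled between vehicle and 0.29 uM artemisinin wells.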

Turning to `CN(C)CCCC1(c2ccc(F)cc2)OCc2cc(C#N)ccc21` (stereo not given), the outcome in test [1], in [2] and in [3] was inactive. Moreover, the max response in test [4] is 7.27% (inactive). This compound also yielded a parasite growth, % of DMSO control in test [5] of 95.4%. Moreover, the parasite growth remaining, % of DMSO control (lower = more inhibition) in [6] was 63.7%. The parasite growth, % of control (lower = inhibition) in test [7] was determined as 45.5%. In test [8], this compound displayed a growth, % of control of 93%. In test [9], the cell viability, % of control (lower = more cytotoxic) turned out to be 120%. This compound also returned a viability (% of control) in [10] of 99.6%. The Potency entry in [11], in test [12] and in test [14] was “inactive” throughout. Further, in test [13], the Potency was 14.8 µM (active).
With `Cn1c(NCCN(CCO)CCCc2ccc([N+](=O)[O-])cc2)cc(=O)n(C)c1=O`, the max response in test [4] is 4.58% (inactive). Further, the parasite growth, % of DMSO control in [5] was determined as 5.83%. For the same compound, the parasite growth remaining, % of DMSO control (lower = more inhibition) in test [6] stood at 76.1%. In addition, the parasite growth, % of control (lower = inhibition) in test [7] amounted to 7.33%. The growth, % of control in test [8] is 9.64%. In addition, the cell viability, % of control (lower = more cytotoxic) in [9] is 108%. In addition, the viability (% of control) in test [10] is 67.6%. Moreover, the Potency result in [11] and in test [12] was “inactive” each time. Moreover, the Potency in [15] was 20.9 µM (active); in [13], 18.7 µM (active).
Consider `CCOC(=O)C(C)Oc1cccc2c(=O)n(CC(=O)Nc3ccc4c(c3)OCCO4)ccc12` (stereo not given), for which the outcome in test [1], in test [2] and in test [3] was inactive. Also, in test [16], the remaining parasite growth % (stronger effect = lower value) is 115%. The compound further had an activity, percent of control in test [17] of 97.4%. The parasite growth, % of DMSO control in test [5] was found to be 72.1%. This compound also came in with a parasite growth remaining, % of DMSO control (lower = more inhibition) in [6] of 92.5%. Besides, in [7], the parasite growth, % of control (lower = inhibition) came out at 81.6%. Also, the growth, % of control in test [8] came to 96%. In [9], the cell viability, % of control (lower = more cytotoxic) amounted to 102%. The viability (% of control) in [10] was 88%. In addition, the Potency result in test [11], in test [12] and in test [13] was “inactive” throughout. For the same compound, the Potency in test [14] was 2.64 µM (active).
